High-throughput results deposited in PubChem by National Center for Advancing Translational Sciences (NCATS).
Compounds with a hit are over-represented: about 2.3% of the library has one in this group of screens.
Nrf2 activator – activators of Nrf2 (ARE) signaling; hit rate 0.31% among 410,000; AREc32 ARE-luciferase reporter (MCF7-derived line), luminescence, 24 h; AID 624171; Potency, µM (top dose mostly 46.1 µM), for inactives: at the highest dose activation, actives largely listed as activators; further: potency means the concentration at half of the fitted maximal effect; % of control where 0% means no effect; nearly all actives have a fitted effect of over 65% in size
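AREc32 cells carrying an ARE-driven firefly luciferase, 1000 cells/well in OPTI-MEM with 5% FBS, dosed after overnight attachment and incubated 24 hr at 37 deg C. Steady-Glo luminescence read after 30 min at RT.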
Apoferritin bind – candidate novel general anesthetic via apoferritin binding; P02791; apoferritin/1-aminoanthracene competitive binding, fluorescence; Potency, µM (series often up to 77.5 µM), inactives show at the highest dose activity change, negative = displacement, usual class: inhibitors; hit rate 0.074% among 350,000; further: potency means the concentration at half of the fitted maximal effect; on the % scale 0 is the no-effect control and ±100 the full control effect; nearly all actives have a fitted effect of over 20% in size
Target sequence (P02791 2-175 limits assumed): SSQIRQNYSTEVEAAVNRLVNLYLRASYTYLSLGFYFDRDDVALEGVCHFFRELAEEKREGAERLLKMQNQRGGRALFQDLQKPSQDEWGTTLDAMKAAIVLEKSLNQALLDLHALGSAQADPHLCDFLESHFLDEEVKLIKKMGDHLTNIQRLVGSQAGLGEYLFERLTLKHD
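10 uM apoferritin + 50% sat. 1-AMA, PBS; cpd 10 min RT; Ex380/Em535 endpoint; normalized to free probe vs complex; 4-param Hill fit; propofol titration as pos. ctrl.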
A549 viability – counter-screen for Nrf2 inhibitors: cytotoxicity in A549 cells; Potency, µM (highest dose often 46 µM), without a hit: at the top dose activity change, negative = cytotoxicity, most hits filed as inhibitors; hit rate 0.16% among 390,000; A549 ARE-Fluc cells, CellTiter-Fluor viability, 18-24 h; further: potency means the concentration at half of the fitted maximal effect; on the % scale 0 is the no-effect control and ±100 the full control effect
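Cytotoxicity counterscreen: CellTiter-Fluor fluorescence was measured in A549 ARE_Fluc cells after 18-24 h of compound exposure in a concentration series. The subsequent BugLite luminescent read reports ARE-luciferase activity.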
Giardia killer – Giardia lamblia killing; Giardia lamblia trophozoite viability; activity change, % at 7.66 µM, hits read low; hit rate 0.15% among 340,000; in the data active means activity change below about -80%; inconclusive means between about -30% and that limit;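 further: parasites exposed to compound for two days anaerobically before the ATP read; on the % scale 0 is the no-effect control and ±100 the full control effect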
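Luminescent ATP signal served as the viability read-out, measured 15-30 min after adding ATP detection reagent to trophozoites that had been incubated with compounds for 48 hrs at 37 deg C anaerobically at 100 cells/well.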
Nrf2 inh – blocks Nrf2 signaling; A549 ARE-Fluc reporter, luciferase luminescence, 18-24 h; Potency, µM (titrated, usually from 46 µM), for the others: top-dose activity change, negative = inhibition, hits mostly inhibitors; hit rate 2.1% among 360,000; AID 504444; further: potency means the concentration at half of the fitted maximal effect; on the % scale 0 is the no-effect control and ±100 the full control effect; nearly all actives have a fitted effect of over 60% in size
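A549 ARE_Fluc cells, 5000/well, 5% FBS OPTI-MEM; compounds in dose-response, 18-24 h at 37 °C/5% CO2; CellTiter-Fluor viability read (Ex 405/Em 525), then BugLite luciferase luminescence = Nrf2 activity.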
IDH1 R132H inh – blocks human mutant IDH1 R132H enzyme; Potency, µM (top dose mostly 76.6 µM), without a hit: at the highest dose activity change, negative = inhibition, hits mostly inhibitors; IDH1-R132H enzyme, NADPH consumption, diaphorase/resazurin fluorescence; O75874; hit rate 0.093% among 390,000; further: potency means the concentration at half of the fitted maximal effect; on the % scale 0 is the no-effect control and ±100 the full control effect; nearly all actives have a fitted effect of over 65% in size
Target sequence (O75874 whole entry R132H, stated change not applied): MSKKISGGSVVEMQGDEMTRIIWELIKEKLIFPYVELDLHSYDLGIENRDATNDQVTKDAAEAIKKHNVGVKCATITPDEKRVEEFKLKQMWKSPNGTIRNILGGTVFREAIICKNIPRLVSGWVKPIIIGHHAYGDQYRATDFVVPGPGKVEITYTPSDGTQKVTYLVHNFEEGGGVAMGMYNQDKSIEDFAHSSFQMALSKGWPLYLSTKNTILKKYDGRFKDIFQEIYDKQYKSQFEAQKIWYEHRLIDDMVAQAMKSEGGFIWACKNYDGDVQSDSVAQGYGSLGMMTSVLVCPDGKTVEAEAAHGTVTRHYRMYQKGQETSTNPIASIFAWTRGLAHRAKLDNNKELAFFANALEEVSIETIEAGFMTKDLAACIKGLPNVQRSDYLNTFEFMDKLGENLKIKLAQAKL
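IDH1-R132H (0.5 ug/mL dispensed) in pH 7.5 Tris buffer was preincubated 30 min with compound, then given a substrate mix of 0.016 mM NADPH and 2 mM alpha-KG for 80 min at room temperature; remaining NADPH was read by diaphorase/resazurin fluorescence.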
The depositor's hits bear a star. Unless noted, the call rests on the fitted dose curve; in most records, active means well fitted curve in the direction sought with a large enough effect; inconclusive means small, poorly fitted or top-dose-only effect, or another doubt; inactive means no such curve, though single readings can be large; an effect the other way counts as inactive or inconclusive.

For COc1cc(C(=O)NC(=S)Nc2ccccc2N2CCCC2)cc(OC)c1OC the results were Nrf2 activator 5.6%, Apoferritin bind 5.3%, A549 viability -16.2%, Giardia killer -0.5, Nrf2 inh 18.4µM* and IDH1 R132H inh -2.2%.
`COc1ccc(C#Cc2c[nH]c(=O)c3cncnc23)cc1OC` gave A549 viability -3.9%, Giardia killer -2.2 and Nrf2 inh 22.7%.
Screening COc1ccc(C)cc1NC(=O)C(Cc1ccccc1)NS(=O)(=O)c1ccc(Br)s1 (configuration not stated) returned Nrf2 activator 3.4%, Apoferritin bind -6.1%, A549 viability -9.1%, Nrf2 inh inconclusive and IDH1 R132H inh -9.8%.
COc1ccc(-c2cc(C(=O)Nc3cc(C)n(Cc4ccc(Cl)cc4)n3)no2)cc1OC was read as Nrf2 activator -0.2%, Apoferritin bind -18.1%, A549 viability -28.4%, Giardia killer 9.2, Nrf2 inh 4.11µM* and IDH1 R132H inh -1.7%.
`CC1CCCN(C(=O)c2ccc(OC3CCN(CCc4ccccc4)CC3)cc2)C1` (configuration not stated) gave Nrf2 activator -0.1%, Apoferritin bind -13.2%, A549 viability 0.6%, Giardia killer -9.0, Nrf2 inh 16.4µM* and IDH1 R132H inh 5.0%.
`CC1=C(C(=O)Nc2cccc(Cl)c2C)C2(CCCCCC2)OC1=O` gave Nrf2 activator -0.1%, Apoferritin bind -8.3%, A549 viability 11.4%, Nrf2 inh inconclusive and IDH1 R132H inh 4.0%.
For CCCc1nc2c(=O)n(C)c(=O)nc-2n(C)n1 the results were Nrf2 activator -2.7%, Apoferritin bind -10.1%, A549 viability 6.51µM*, Giardia killer inconclusive, Nrf2 inh 23.1µM* and IDH1 R132H inh 24.1%.
For Cc1cccc(Oc2ccc(NC(=O)c3ccccc3C(=O)O)cc2)c1C the results were Nrf2 activator 0.4%, Apoferritin bind inconclusive, A549 viability 0.4%, Giardia killer -20.4, Nrf2 inh -2.0% and IDH1 R132H inh -8.6%.
O=C(CSC1=NCCS1)Nc1ccc2ccccc2c1 was read as Nrf2 activator 8.1%, Apoferritin bind -11.9%, A549 viability 8.9%, Giardia killer -22.5, Nrf2 inh 8.9% and IDH1 R132H inh 2.0%.
`CCn1cnc2cc(NS(=O)(=O)c3ccc(C)cc3)ccc21` gave Nrf2 activator 0.3%, Apoferritin bind inconclusive, A549 viability -4.6%, Giardia killer 7.5, Nrf2 inh -23.5% and IDH1 R132H inh 4.2%.
Screening COc1ccc(C2CC=C(C(C)=O)CN2S(=O)(=O)c2ccccc2)cc1 (configuration not stated) returned Nrf2 activator 8.4%.
`CCO[C@H]1OC(C(=O)N2CCN(Cc3ccccc3)CC2)=C[C@@H](c2ccc(C(F)(F)F)cc2)[C@@H]1CCCO` gave Nrf2 activator -0.2%, Apoferritin bind inconclusive, A549 viability inconclusive, Giardia killer -9.1, Nrf2 inh 29.1µM* and IDH1 R132H inh -1.2%.
For COc1ccc(OC)c(-c2csc(NC(=O)Cc3cccs3)n2)c1 the results were Nrf2 activator 6.8%, Apoferritin bind -5.6%, A549 viability -6.1%, Giardia killer -6.9, Nrf2 inh 16.4µM* and IDH1 R132H inh 9.2%.
`COc1ccc(C(=O)COC(=O)c2cc(-c3cccs3)nc3ccccc23)cc1` gave Nrf2 activator 4.2%, Apoferritin bind -10.4%, A549 viability 1.5%, Nrf2 inh -3.9% and IDH1 R132H inh 0.0%.
For O=C(Nc1ccc(CN2CCS(=O)(=O)CC2)cc1)c1ccc(F)cc1 the results were Nrf2 activator -0.2%, Apoferritin bind -6.4%, A549 viability 0.4%, Giardia killer -13.5, Nrf2 inh 9.8% and IDH1 R132H inh 8.0%.
For Cc1ccc(C)c(N2CCN(Cc3nnnn3C3CCCCC3)CC2)c1 the results were Nrf2 activator 0.0%, Apoferritin bind 2.1%, A549 viability 12.8%, Giardia killer -16.7 and IDH1 R132H inh 3.7%.
CCN(CC)S(=O)(=O)c1cccc(C(=O)N/N=C(\C)c2ccc(O)cc2O)c1 was read as Nrf2 activator -0.6%, Apoferritin bind 6.4%, A549 viability inconclusive, Giardia killer -2.8, Nrf2 inh 10.3µM* and IDH1 R132H inh -3.9%.
Screening NS(=O)(=O)c1ccc(NC(=O)COC(=O)C23CC4CC(CC(C4)C2)C3)cc1 returned Nrf2 activator -0.1%, Apoferritin bind -19.7%, A549 viability -0.1%, Giardia killer -19.4, Nrf2 inh 9.7% and IDH1 R132H inh 2.0%.
O=C(N/N=C/c1ccc([N+](=O)[O-])o1)c1sc2ccccc2c1Cl was read as Nrf2 activator -3.5%, Apoferritin bind 1.2%, A549 viability 9.6%, Giardia killer -94.9*, Nrf2 inh inconclusive and IDH1 R132H inh 6.5%.
For Cc1ccc(/C=C2\SC(=S)N(CCCC(=O)Nc3cccnc3)C2=O)cc1 the results were Nrf2 activator -2.0%, Apoferritin bind -13.9%, A549 viability inconclusive, Giardia killer -15.8, Nrf2 inh 11.6µM* and IDH1 R132H inh 9.3%.
Screening CC(=O)c1[nH]c(C)c(C(=O)N2CCCC(Nc3ccc(C(C)C)cc3)C2)c1C (configuration not stated) returned Nrf2 activator 0.5%, Apoferritin bind -8.3%, A549 viability inconclusive, Giardia killer -0.1, Nrf2 inh 14.6µM* and IDH1 R132H inh -7.4%.
`O=C(Nc1ccc2oc(-c3cccnc3)nc2c1)c1cccc(Br)c1` gave Nrf2 activator -0.3%, Apoferritin bind -2.7%, A549 viability 1.3%, Nrf2 inh -22.2% and IDH1 R132H inh 30.5%.
Screening Nc1c(Cl)cc(C2=NCCn3c2c2ccc([N+](=O)[O-])cc2[n+]3[O-])cc1Cl returned Nrf2 activator inconclusive, A549 viability inconclusive, Giardia killer inconclusive, Nrf2 inh 5.4% and IDH1 R132H inh 3.8%.
`O=C(Nc1ccc(Br)cc1)c1ccc(F)c(S(=O)(=O)N2CCN(c3ccccn3)CC2)c1` gave Nrf2 activator 2.7%, Apoferritin bind -7.2%, A549 viability -8.9%, Giardia killer -5.6, Nrf2 inh 23.1µM* and IDH1 R132H inh -9.3%.
`CCC(C(=O)NCCC(C)C)n1ccc2cc(S(=O)(=O)N3CCCCC3)ccc21` (configuration not stated) gave Nrf2 activator 0.4%, Apoferritin bind 25.8%, A549 viability -18.9%, Giardia killer -16.5, Nrf2 inh 13µM* and IDH1 R132H inh 1.9%.
For O=C(c1cnn2c(C(F)(F)F)cc(-c3ccccc3)nc12)N1CCCCC1c1cccnc1 (configuration not stated) the results were Nrf2 activator -0.2%, Apoferritin bind -9.7%, A549 viability 3.2%, Giardia killer 22.9, Nrf2 inh inconclusive and IDH1 R132H inh 3.3%.
Screening Cc1cc(NC(=O)c2noc3c2CCCC3)nn1Cc1ccc(Cl)cc1 returned Nrf2 activator 3.5%, Apoferritin bind inconclusive, A549 viability -12.2%, Giardia killer 14.2, Nrf2 inh 23.1µM* and IDH1 R132H inh -6.8%.
